system: PXR homodimer (NR concentration 270 nM); experiment: PBM binding z-score (relative to random genomic background probes); higher = stronger binding; sequences stand for … in GC…GCGATTGACAGCGTAGAATGAAGG
How it was run: (§1)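 Ligand-free nuclear receptor dimers were applied to custom Agilent 4×180K protein-binding microarrays whose double-stranded probes carried direct-repeat seeds, single-nucleotide variants, half-site ablations and random human genomic background sequences in 34-nt variable regions. Incubation lasted 1 h. Binding z-scores were computed against the random background probes from regression-normalized fluorescence.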

Sequence	PBM binding z-score
ATTACAGGGTCATCGTAGGCCAGAGTACGCACAG	1.66
ACTCGGAGGACAAAGGTCAGATCTACGCCAGTGA	0.325
TTACCAAGGTGAGCTGAGGTCGCTGATCCAACTC	-0.341
CCTCGGAGGACAGAAGGTCTGAGCTGTCCGCTTT	-0.886
GCCTACGGGTCAAAGGTTATAGCATGAATAGAAT	0.219
TAGCCTAGGTCAGTGGGCCAGTATAGTACGCATC	-0.662
CCTAGCAGGCCAATCTGGGGCACTCAAGGCTTGA	-1.01
GCTCGGAGGACCAGGTCAGAGCTTTGTCCGTAGA	-0.875
GCTATTAGTTCAAAGGGCAACCGAATGATTCTCG	1.29
ACAGACAGGTGGTGAAGGTAACTCAGGCTATCAT	0.0248
TCTAGTTGGTCAAAGTTCACACACTCGAAATGCG	4.01
TCACCAAGGTGAGCTGAGGTCGTTGATCCAACTC	-0.0817
CCTGCTAGGTCAATGGGCAGCTAAAGCAGCTCGC	-0.589
TCGAGTAGGTTAGTAGGGGCATTCAGCCAACATA	0.000181
TCGAGTAGGTTACCAATGGGGCATGCAGCTTTCT	-0.874
TCGTGTAGGTTACCAATGGGGCATTCAGCTTTCT	-0.304
TCAGACAGGTGAAGGTAACTGAGGTACGCAGTCG	-0.0672
ATCTCTAGGTAAAGATAGTTCAGTGAATGCAAAT	0.763
TCTAGTTGTTCACGGAGGTCACACACGACGGGTA	1.07
TAGCCTAGCTCATGGGCCAGTATACCACGCGAAC	-0.677

Sequence	PBM binding z-score
CAAACTAGGTCCAAGGTCAAAGTCGAGCCAACCA	1.57
ATCTCTAGGTAAGACTCAGTTTAGTGAAGAACGC	0.554
CGTCCAAGCTCAAGGTCAGTGAAAGAGACTCGAA	0.437
TAGCCTAGGTCATGCGGTCCAGTATAGTGTCGGC	0.0796
ACTAGCAGGCCAAGTTAGGGTCACTCAAACAAAG	0.292
GGAACGAGGGCAAAGCTGATAGCATCTGTCGACG	-0.0388
ATCTCAAGGTAACCAAGTTCAGTGAATGCCGAAC	3
CGAACTAGGTCATCCACGACAGTGAATACATTGA	0.311
CGAACGAGGGCATGTGTTGATAGCAAATGCCGAT	-0.168
ACAGACAGGTGCTGAAGGTAACTCAGGCTATCAT	-0.113
CCGACTGGGGCAAAGGTTACCGTACTCAGTACGA	-0.837
GCTCGGAGTACAAGGTCAGAGCTTTGTCCGTAGA	-0.101
TCTCGGAGGACACGAAAGTTCAGAGCTCGACATC	2.7
CCTCGGAGGACAGAAGGTCAGACCTGTCCGCTTT	-0.272
ATCTCTAGGTAAAGTTCAGTCAAAGATCGATAGA	1.93
CCTTACGGATCAAGGTTATAGCACGGGTGGTACG	0.798
AGAACGAGGGCACGCAGAGTTGATAGCAGAGTAG	0.0867
TCTGCTCGGTCAACGATGGTCAGCTAATCTGCTA	-1.09
CCGGACAGGTGAAAGGTAACTCAGTCTGGTACGC	0.241
CCTCGGAGGACAGAAGGTCACAGCTGTCCGCTTT	-0.204

system: RARa:RXR (NR concentration 270 nM, RXRa partner concentration 90 nM); experiment: as above
How it was run: as §1

Sequence	PBM binding z-score
ATTACAGGGTCATCGTAGGCCAGAGTACGCACAG	5.52
ACTCGGAGGACAAAGGTCAGATCTACGCCAGTGA	4.45
TTACCAAGGTGAGCTGAGGTCGCTGATCCAACTC	1.5
CCTCGGAGGACAGAAGGTCTGAGCTGTCCGCTTT	-0.544
GCCTACGGGTCAAAGGTTATAGCATGAATAGAAT	8.24
TAGCCTAGGTCAGTGGGCCAGTATAGTACGCATC	0.533
CCTAGCAGGCCAATCTGGGGCACTCAAGGCTTGA	-0.273
GCTCGGAGGACCAGGTCAGAGCTTTGTCCGTAGA	0.505
GCTATTAGTTCAAAGGGCAACCGAATGATTCTCG	4.32
ACAGACAGGTGGTGAAGGTAACTCAGGCTATCAT	-0.15
TCTAGTTGGTCAAAGTTCACACACTCGAAATGCG	5.1
TCACCAAGGTGAGCTGAGGTCGTTGATCCAACTC	2.65
CCTGCTAGGTCAATGGGCAGCTAAAGCAGCTCGC	1.07
TCGAGTAGGTTAGTAGGGGCATTCAGCCAACATA	0.287
TCGAGTAGGTTACCAATGGGGCATGCAGCTTTCT	0.433
TCGTGTAGGTTACCAATGGGGCATTCAGCTTTCT	0.543
TCAGACAGGTGAAGGTAACTGAGGTACGCAGTCG	0.874
ATCTCTAGGTAAAGATAGTTCAGTGAATGCAAAT	0.643
TCTAGTTGTTCACGGAGGTCACACACGACGGGTA	4.45
TAGCCTAGCTCATGGGCCAGTATACCACGCGAAC	-0.584

Sequence	PBM binding z-score
CAAACTAGGTCCAAGGTCAAAGTCGAGCCAACCA	3.71
ATCTCTAGGTAAGACTCAGTTTAGTGAAGAACGC	0.162
CGTCCAAGCTCAAGGTCAGTGAAAGAGACTCGAA	1.86
TAGCCTAGGTCATGCGGTCCAGTATAGTGTCGGC	2.22
ACTAGCAGGCCAAGTTAGGGTCACTCAAACAAAG	3.73
GGAACGAGGGCAAAGCTGATAGCATCTGTCGACG	0.0386
ATCTCAAGGTAACCAAGTTCAGTGAATGCCGAAC	1.14
CGAACTAGGTCATCCACGACAGTGAATACATTGA	2.59
CGAACGAGGGCATGTGTTGATAGCAAATGCCGAT	0.367
ACAGACAGGTGCTGAAGGTAACTCAGGCTATCAT	-0.341
CCGACTGGGGCAAAGGTTACCGTACTCAGTACGA	3.75
GCTCGGAGTACAAGGTCAGAGCTTTGTCCGTAGA	2.14
TCTCGGAGGACACGAAAGTTCAGAGCTCGACATC	1.27
CCTCGGAGGACAGAAGGTCAGACCTGTCCGCTTT	2.2
ATCTCTAGGTAAAGTTCAGTCAAAGATCGATAGA	1.48
CCTTACGGATCAAGGTTATAGCACGGGTGGTACG	0.636
AGAACGAGGGCACGCAGAGTTGATAGCAGAGTAG	1.22
TCTGCTCGGTCAACGATGGTCAGCTAATCTGCTA	-0.0627
CCGGACAGGTGAAAGGTAACTCAGTCTGGTACGC	1.91
CCTCGGAGGACAGAAGGTCACAGCTGTCCGCTTT	4.13

— the supplement of paper PMC6555819
